“And” between values parts separate entries of the source, which are not always exact repeats. Identical values can stand only once. The source holds several records for some structures; these can differ, active in one and inactive in another. The source made the active and inactive calls. Rule for the calls, unless noted: active = hit-call score of the fitted dose curve at least 0.9, where 1 is the maximum; inactive = score below 0.9.

This passage reports outcome and AC50 results from PubChem BioAssay (EPA / NIEHS).

Experiment [1] can be described thus: CCTE_Shafer_MEA_dev_interburst_interval_mean: CCTE's Neural Network Formation Assay for Mean Interburst Interval, Shafer Lab (AID 2284046).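 Note: curve fitted for decrease in interburst interval relative to DMSO.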 In a few lines: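 Primary rat cortical neurons on PEI-coated 48-well MEA plates (laminin added with cells at plating) (16 electrodes/well), exposed from plating day 0 with renewal at DIV 5 and 9. Mean inter-burst interval averaged over bursting electrodes, AUC across days 5, 7, 9, 12; DMSO baseline.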

Experiment [2] can be described thus: CCTE_Shafer_MEA_dev_inter_network_spike_interval_mean: CCTE's Neural Network Formation Assay for Mean Inter-network Spike Interval, Shafer Lab (AID 2284047).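 For AC50: potency for a decrease in mean inter-network spike interval below DMSO.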 In a few lines:
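Mean time between consecutive network-spike peaks, recorded extracellularly (adaptive spike detection) on DIV 5, 7, 9 and 12, summarized as trapezoidal AUC. Rat cortical cultures on MEAs dosed continuously days 0–12, re-dosed at feeds; loss-of-signal fit relative to DMSO.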

The nature of experiment [3]: CCTE_Shafer_MEA_dev_network_spike_number: CCTE's Neural Network Formation Assay for Number of Network Spikes, Shafer Lab (AID 2284048).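 For AC50: fit as a loss of signal meaning fewer network spikes than DMSO.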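 Note: synchronized bursts across electrodes counted on days 5 7 9 12 and integrated as AUC.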 In a few lines: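 Developing networks of primary rat cortical neurons are treated over 12 days starting at plating, with media and compound fully replaced on DIV 5 and 9. Network spike counts from four recording days are integrated as trapezoidal AUC.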

Experiment [4] can be described thus: CCTE_Shafer_MEA_dev_network_spike_peak: CCTE's Neural Network Formation Assay for Mean Number of Electrodes in Network Spike, Shafer Lab (AID 2284049).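 For AC50: fitted for loss of signal meaning fewer electrodes in network spikes than DMSO.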 In a few lines: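 Rat cortical primary culture, 1.5 x 10^5 cells/well, 48-well MEA (16 electrodes/well). Dosing day 0 through DIV 12, full media/compound exchange DIV 5, 9. AxIS adaptive spike detection; AUC over days 5/7/9/12; loss-of-signal vs DMSO.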

A short description of experiment [5]: CCTE_Shafer_MEA_dev_spike_duration_mean: CCTE's Neural Network Formation Assay for Mean Spike Duration, Shafer Lab (AID 2284051).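 For AC50: potency for a decrease in mean network spike duration versus DMSO.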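 Note: mean network spike duration pooled as area under curve over DIV 5 to 12 recordings.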 In a few lines:
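Spontaneous activity was recorded on days 5, 7, 9 and 12 from rat cortical cultures grown on microelectrode arrays and dosed continuously from day 0, with media and compound renewed after the DIV 5 and 9 recordings. Network-spike duration was collapsed by area under the curve.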

Experiment [6] in a line: CCTE_Shafer_MEA_dev_network_spike_duration_std: CCTE's Neural Network Formation Assay for Standard Deviation of Network Spike Duration, Shafer Lab (AID 2284052).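 Note: hits are decreases in network spike duration SD versus DMSO vehicle.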 The essentials:
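Network spike duration variability was collapsed across recordings on days 5, 7, 9 and 12 by trapezoidal area-under-curve and fitted downward against DMSO. Cultures were rat cortical neurons on PEI-coated MEA plates, dosed continuously from plating, refed with compound DIV 5/9.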

Experiment [7] is described as follows: CCTE_Shafer_MEA_dev_per_network_spike_spike_number_mean: CCTE's Neural Network Formation Assay for Mean Number of Spikes in a Network Spike, Shafer Lab (AID 2284053).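 For AC50: fitted as decrease in spikes per network spike relative to DMSO.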 In a few lines:
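Mean spike count within each network spike, taken in a 0.05 s window at its peak, was recorded on days 5, 7, 9 and 12 and integrated as trapezoidal area under the curve. Rat cortical cultures on MEA plates received continuous compound from day 0, refreshed at medium changes on DIV 5 and 9.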

Experiment [8] in a line: CCTE_Shafer_MEA_dev_per_network_spike_spike_percent: CCTE's Neural Network Formation Assay for Percent of Spikes in a Network Spike, Shafer Lab (AID 2284054). In a few lines: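 Rat primary cortical cultures, 1.5 x 10^5 cells/well on MEA. Continuous compound exposure d0–12, medium/compound renewed DIV 5, 9. Network-spike spike % (0.05 s peak window), AUC over 4 recordings, DMSO baseline.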

The subject of another experiment is DIO2 (gene 1734). The experiment in a line: CCTE_GLTED_hDIO2: CCTE's human Deiodinase 2 (DIO2) Inhibition Assay, Great Lakes Toxicology and Ecology Division (GLTED) Lab (AID 2284050; active = hit-call score of the fitted dose curve at least 0.9, where 1 is the maximum). In a few lines: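 In this cell-free test, chemicals are exposed to human deiodinase type 2 for 3 hours. Released iodide is determined spectrophotometrically via the Sandell-Kolthoff method, and signal loss relative to DMSO is fitted.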

A further experiment deals with DIO3 (gene 1735). As to the kind of experiment: CCTE_GLTED_hDIO3: CCTE's human Deiodinase 3 (DIO3) Inhibition Assay, Great Lakes Toxicology and Ecology Division (GLTED) Lab (AID 2284055; active = hit-call score of the fitted dose curve at least 0.9, where 1 is the maximum;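 for AC50: potency is for inhibition seen as loss of released iodide signal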). In a few lines:
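Enzyme activity is tracked as iodide release from substrate by recombinant human DIO3 over 3 h with chemical present. A second Sandell-Kolthoff step converts iodide to an absorbance signal, fitted relative to DMSO.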

As to `c1ccc(OP(Oc2ccccc2)Oc2ccccc2)cc1`, the call in experiment [1], in experiment [2], in [3], in [4], in experiment [5] and in [6] was inactive. Besides, the molecule was classed as inactive in experiment [7] and in [8].
As for `CC(O)C(F)(F)C(F)(F)F` (centres undefined), the result in experiment [1], in experiment [2], in [3], in [4], in [5] and in experiment [6] was inactive. Besides, the molecule was classed as inactive in experiment [7] and in experiment [8].
On to `O=S(=O)(c1ccc(O)cc1)c1ccc(O)cc1`, for which the result in [1], in experiment [2], in experiment [3], in experiment [4], in [5] and in experiment [6] was inactive. Also, the result in experiment [7] and in experiment [8] was inactive.
With `CCOP(=S)(OCC)SCSCC`, the AC50 in experiment [1] was 50 µM (active); in [4], 74.9 µM (active) and 26.4 µM (active); in experiment [5], 72.3 µM (active); in experiment [7], 50 µM (active) and 12.1 µM (active); in experiment [8], 92 µM (active). The call in experiment [1], in [2], in experiment [3], in [5], in [6] and in experiment [8] was inactive.
For `COC(=O)C(F)(F)C(F)(F)OC(F)(C(F)(F)F)C(F)(F)OC(F)=C(F)F` (centres undefined), the AC50 in the experiment on DIO2 (gene 1734) is 18.2 µM (active); in the experiment with DIO3 (gene 1735) it was 3.1 µM (active).
For the molecule `CCNc1nc(Cl)nc(NC(C)(C)C)n1`, the molecule was called inactive in the experiment with DIO2 (gene 1734). For the same molecule, the AC50 in the experiment with DIO3 (gene 1735) was 11.4 µM (active).
Consider `O=C(O)C=CC(F)(C(F)(F)F)C(F)(F)F`, for which the molecule was called inactive in experiment [1], in experiment [2], in [3], in [4], in [5] and in experiment [6]. The call in [7] and in experiment [8] was inactive.
For `C=CC(=O)OCC(F)(F)C(F)F`, the AC50 in experiment [1] was 8.7 µM (active); in [4], 9.04 µM (active); in the experiment on DIO2 (gene 1734), 47.3 µM (active); in experiment [5], 15 µM (active); in [7] it was 4.85 µM (active); in [8] it was 15 µM (active). In addition, the AC50 in the experiment on DIO3 (gene 1735) was 52.4 µM (active). The molecule was called inactive in [2], in experiment [3] and in [6].
Consider `c1cc2c3c(cccc3c1)CC2`, for which the outcome in [1], in experiment [2], in [3], in experiment [4], in experiment [5] and in [6] was inactive. The molecule was called inactive in experiment [7] and in [8].
For the molecule `CO/N=C(/C(=O)OC)c1ccccc1COc1ccccc1C`, the AC50 in experiment [1] is 0.939 µM (active); in experiment [2] it was 0.712 µM (active); in experiment [3], 0.474 µM (active); in [4], 0.567 µM (active); in experiment [5], 0.688 µM (active); in experiment [6] it was 0.312 µM (active). Also, the AC50 in experiment [7] was 0.518 µM (active); in experiment [8] it was 0.902 µM (active).
Take `ClC1=C(Cl)C2(Cl)C3C(Cl)C(Cl)CC3C1(Cl)C2(Cl)Cl` (centres undefined): the half-maximal activity concentration (AC50) is 7.68 µM (active) in experiment [1]; 1.98 µM (active) in [3]; 6.76 µM (active) in [4]; 7.67 µM (active) in experiment [5]; 7.75 µM (active) in experiment [7]; 7.62 µM (active) in experiment [8]. Also, the call in experiment [2] and in [6] was inactive.
Turning to `CC1(C)CN=C(NN=C(/C=C/c2ccc(C(F)(F)F)cc2)/C=C/c2ccc(C(F)(F)F)cc2)NC1`, the AC50 in the experiment on DIO2 (gene 1734) was 18.8 µM (active). Moreover, the outcome with DIO3 (gene 1735) was inactive.
Take `O=P1(N(CCCl)CCCl)NCCCO1` (centres undefined): the molecule was classed as inactive in [1], in [2], in experiment [3], in experiment [4], in experiment [5] and in experiment [6]. The call in experiment [7] and in experiment [8] was inactive.
In the case of `CCOc1ccc(C(C)(C)COCc2cccc(Oc3ccccc3)c2)cc1`, the AC50 in [1] was 18 µM (active); in experiment [4] it was 6.54 µM (active); in experiment [5] it was 4.41 µM (active); in experiment [7], 10 µM (active); in experiment [8] it was 10 µM (active). In addition, the molecule was called inactive in [2], in experiment [3] and in [6].
For `O=c1ssc(Cl)c1Cl`, the AC50 was 13.8 µM (active) in the experiment with DIO2 (gene 1734) and 3.57 µM (active) in the experiment with DIO3 (gene 1735).
In the case of `O=P(Oc1ccccc1)(Oc1ccccc1)Oc1ccccc1`, the call in [1], in [2], in experiment [3], in [5], in experiment [6] and in experiment [7] was inactive. The molecule was classed as inactive in [8]. Moreover, the concentration at half-maximal activity (AC50) in experiment [4] was 2.97 µM (active).
